Measured values reported in PubChem BioAssay.
For part of these data: Results with a measured potency or affinity are listed apart. Active and inactive are the calls of the source. Unless noted, the rule behind the calls is not given here.

Experiments:
[1] = antimalarial activity against Dd2 strain (AID 2302;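 active = growth inhibition above 50% at the single 2 µM test dose, taken to imply half-maximal potency below 2 µM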;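 note: 0% = DMSO untreated growth and 100% = chloroquine plus artemisinin killed control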); conditions: P. falciparum Dd2 in RBCs, LDH growth readout, 72 h; at 2 µM; active compounds read high
[2] = human hepatoma cell viability loss – ATP luminescence, cytotoxicity control for P. falciparum antimalarial project, primary screen (AID 2303;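 active = inhibition above 50%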;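 note: 0% = DMSO wells and 100% = digitonin-killed cells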); conditions: HepG2 viability, 24-48 h, at 10 µM, active compounds read high
[3] = biological target: L-lactate dehydrogenase (Plasmodium falciparum (isolate CDC / Honduras)) (UniProt Q27743); test: PfLDH activity inhibition – cell lysate, 3D7 strain, counter-screen for P. falciparum growth inhibition project (AID 2304);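 note: 0% = vehicle and 100% = reference inhibitor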; conditions: P. falciparum 3D7 crude extract, LDH APAD/NBT absorbance; at 2 µM; active compounds read high
[4] = inhibition of 3D7 malaria parasite growth – strain 3D7 (AID 2306);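 note: 0% = DMSO wells and 100% = chloroquine plus artemisinin control wells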; conditions: P. falciparum 3D7 erythrocytic growth, LDH absorbance, 72 h; at 2 µM; active compounds read high
[5] = biological target: Calcium-dependent protein kinase 1 (Plasmodium falciparum (isolate 3D7)) (UniProt P62344); test: PfCDPK1 kinase inhibitors, biochemical, TCAMS library (AID 1159585; cut-off not given, nearly all actives have IC50 up to about 0.98 µM;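 note: inhibitors leave more ATP so luminescence rises with inhibition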); conditions: recombinant PfCDPK1, Kinase-Glo ATP depletion luminescence
[6] = biological target: Plasmodium falciparum protein kinase 6 (PK6, PF3D7_1337100) (UniProt Q8IDW1); test: PfPK6 kinase inhibitors, biochemical, TCAMS library (AID 1159586); conditions: recombinant PfPK6, Kinase-Glo ATP depletion luminescence
[7] = biological target: Protein kinase 7 (PK7), Plasmodium falciparum 3D7 (PF3D7_0213400) (UniProt Q7YTF7); test: inhibition of Plasmodium PK7 catalytic activity – biochemical, TCAMS antimalarial set, Kinase-Glo luminescence (AID 1159587); conditions: recombinant PfPK7, Kinase-Glo ATP depletion luminescence
[8] = biological target: Calcium-dependent protein kinase 4 (Plasmodium falciparum (isolate 3D7)) (UniProt Q8IBS5); test: PfCDPK4 kinase inhibitors, biochemical, TCAMS library (AID 1159588; cut-off not given, nearly all actives have IC50 up to about 0.91 µM); conditions: recombinant PfCDPK4, Kinase-Glo ATP depletion luminescence
Calcium-dependent protein kinase 4 (Plasmodium falciparum (isolate 3D7)), sequence (Q8IBS5 whole entry, looked up): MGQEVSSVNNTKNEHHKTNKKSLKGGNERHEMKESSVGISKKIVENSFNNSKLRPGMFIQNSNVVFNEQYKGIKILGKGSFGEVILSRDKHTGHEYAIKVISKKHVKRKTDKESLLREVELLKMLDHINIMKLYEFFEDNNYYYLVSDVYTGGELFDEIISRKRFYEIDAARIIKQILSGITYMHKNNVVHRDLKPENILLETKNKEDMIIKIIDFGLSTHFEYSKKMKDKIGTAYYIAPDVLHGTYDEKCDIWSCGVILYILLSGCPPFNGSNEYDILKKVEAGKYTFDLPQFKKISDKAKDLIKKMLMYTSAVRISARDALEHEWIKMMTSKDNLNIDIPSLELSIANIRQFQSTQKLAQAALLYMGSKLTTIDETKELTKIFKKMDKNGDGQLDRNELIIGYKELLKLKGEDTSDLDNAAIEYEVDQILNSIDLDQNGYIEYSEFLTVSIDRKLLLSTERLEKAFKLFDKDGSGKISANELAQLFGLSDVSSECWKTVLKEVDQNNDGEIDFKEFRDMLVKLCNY

Calcium-dependent protein kinase 1 (Plasmodium falciparum (isolate 3D7)), sequence (P62344 whole entry, looked up): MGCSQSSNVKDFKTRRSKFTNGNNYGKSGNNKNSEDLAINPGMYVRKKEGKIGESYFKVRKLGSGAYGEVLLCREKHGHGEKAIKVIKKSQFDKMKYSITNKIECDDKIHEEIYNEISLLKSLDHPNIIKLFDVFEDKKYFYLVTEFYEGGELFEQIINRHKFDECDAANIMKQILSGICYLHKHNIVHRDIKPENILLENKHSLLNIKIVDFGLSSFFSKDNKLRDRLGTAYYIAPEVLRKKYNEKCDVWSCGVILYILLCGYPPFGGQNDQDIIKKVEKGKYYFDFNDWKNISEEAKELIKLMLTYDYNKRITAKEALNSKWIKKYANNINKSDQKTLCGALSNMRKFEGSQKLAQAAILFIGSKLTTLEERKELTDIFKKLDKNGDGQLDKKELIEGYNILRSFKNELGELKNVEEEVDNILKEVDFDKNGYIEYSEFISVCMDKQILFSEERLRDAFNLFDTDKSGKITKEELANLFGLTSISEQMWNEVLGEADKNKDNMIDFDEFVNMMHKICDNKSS
Plasmodium falciparum protein kinase 6 (PK6, PF3D7_1337100), sequence (Q8IDW1 1-305): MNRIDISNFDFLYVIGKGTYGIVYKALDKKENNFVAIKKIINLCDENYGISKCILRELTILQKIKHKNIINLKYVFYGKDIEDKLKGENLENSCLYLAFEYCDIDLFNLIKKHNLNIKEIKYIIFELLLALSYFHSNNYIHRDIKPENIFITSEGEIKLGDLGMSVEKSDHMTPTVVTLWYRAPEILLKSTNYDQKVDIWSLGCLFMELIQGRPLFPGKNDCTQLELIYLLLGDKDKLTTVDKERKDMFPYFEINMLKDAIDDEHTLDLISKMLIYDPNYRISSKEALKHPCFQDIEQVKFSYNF
Protein kinase 7 (PK7), Plasmodium falciparum 3D7 (PF3D7_0213400), sequence (Q7YTF7 1-343): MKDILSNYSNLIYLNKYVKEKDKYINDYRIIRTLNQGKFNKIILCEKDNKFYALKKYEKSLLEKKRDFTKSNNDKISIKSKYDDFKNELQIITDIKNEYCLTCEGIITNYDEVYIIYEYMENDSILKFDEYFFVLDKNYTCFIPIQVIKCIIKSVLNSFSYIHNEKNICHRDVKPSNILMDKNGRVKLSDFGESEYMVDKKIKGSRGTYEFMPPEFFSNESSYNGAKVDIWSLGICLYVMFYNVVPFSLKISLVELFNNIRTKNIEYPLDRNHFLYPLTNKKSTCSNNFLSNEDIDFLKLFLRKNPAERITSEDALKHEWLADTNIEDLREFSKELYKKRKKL
L-lactate dehydrogenase (Plasmodium falciparum (isolate CDC / Honduras)), sequence (Q27743 whole entry, looked up): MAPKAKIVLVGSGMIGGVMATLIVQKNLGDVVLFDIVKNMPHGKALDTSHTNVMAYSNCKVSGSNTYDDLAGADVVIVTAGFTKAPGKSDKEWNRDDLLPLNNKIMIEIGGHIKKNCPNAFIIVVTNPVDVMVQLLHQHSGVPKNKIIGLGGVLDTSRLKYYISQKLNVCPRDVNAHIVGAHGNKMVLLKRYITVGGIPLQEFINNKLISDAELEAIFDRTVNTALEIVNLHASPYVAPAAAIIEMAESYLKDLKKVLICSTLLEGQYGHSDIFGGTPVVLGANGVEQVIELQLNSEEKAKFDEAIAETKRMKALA

NC(N)=Nc1nc(-c2cccc(NC(=O)NCCc3c[nH]c4ccc(OCc5ccccc5)cc34)c2)cs1
active: growth inhibition [4] 101%
inactive: growth inhibition [1] 30% | inhibition [2] -2% | inhibition [3] 0% | outcome [5] | outcome [6] | outcome [7] | outcome [8]

CCCCCCCN1CCC(CC(=O)Nc2ccnc3ccc(OC)cc23)CC1
inactive: inhibition [2] 15% | inhibition [3] -2% | outcome [5] | outcome [6] | outcome [7] | outcome [8]
active: growth inhibition [1] 52% | growth inhibition [4] 97%

Cc1onc(-c2ccccc2)c1-c1nc(NC2CCCC(C)C2)no1 (stereo not drawn)
inactive: growth inhibition [1] 46% | inhibition [2] 22% | inhibition [3] -3% | outcome [5] | outcome [6] | outcome [7] | outcome [8]
active: growth inhibition [4] 101%

Cc1nc(-c2nc(N3CCC(O)CC3)ncc2-c2ccsc2)sc1C
inactive: growth inhibition [1] 35% | inhibition [2] 6% | inhibition [3] -2% | outcome [5] | outcome [6] | outcome [7] | outcome [8]
active: growth inhibition [4] 83%

c1cncc(-c2cc(N3CCc4ccccc4C3)nc(-c3ccncc3)n2)c1
active: growth inhibition [1] 100% | inhibition [2] 56% | growth inhibition [4] 100%
inactive: inhibition [3] -5% | outcome [5] | outcome [6] | outcome [7] | outcome [8]

OCCN1CCN(Cc2cccc(-c3ccc(-c4nc5ccc(C(F)(F)F)cc5[nH]4)s3)c2)CC1
inactive: inhibition [2] 42% | inhibition [3] -5% | outcome [5] | outcome [6] | outcome [7] | outcome [8]
active: growth inhibition [1] 98% | growth inhibition [4] 101%

Nc1c2c(nc3ccc(NC(=O)c4ccccc4)cc13)CCCC2
active: growth inhibition [4] 99%
inactive: growth inhibition [1] 8% | inhibition [2] 0% | inhibition [3] -8% | outcome [5] | outcome [6] | outcome [7] | outcome [8]

O=c1[nH]ccc2nc(N[C@@H]3CCNC3)nc(Nc3cccc(S(=O)(=O)N4CCOCC4)c3)c12
active: growth inhibition [1] 98% | growth inhibition [4] 90%
inactive: inhibition [2] 0% | inhibition [3] 4% | outcome [5] | outcome [6] | outcome [7] | outcome [8]

Cc1cnc(N2CCN(CCCN3CCCC3)CC2)nc1Oc1ccc(-n2ccnc2)cc1
inactive: inhibition [2] 12% | inhibition [3] 4% | outcome [5] | outcome [6] | outcome [7] | outcome [8]
active: growth inhibition [1] 82% | growth inhibition [4] 99%

COc1cc(C(C)C)ccc1N1CCN(CCCCNC(=O)c2ccc(NC(=O)c3ccc(Cl)cc3)cc2)CC1
active: growth inhibition [1] 81% | growth inhibition [4] 98%
inactive: inhibition [2] 25% | inhibition [3] 3% | outcome [5] | outcome [6] | outcome [7] | outcome [8]

Cc1nc(N)nc(N)c1OCCCCCCOc1ccccc1
inactive: growth inhibition [1] -3% | inhibition [3] -2% | outcome [5] | outcome [6] | outcome [7] | outcome [8]
active: inhibition [2] 59% | growth inhibition [4] 95%

CN1CCCC(CN2CCN(Cc3ccc(-c4ccc(-c5nc6ccc(F)cc6[nH]5)s4)cc3)CC2)C1 (stereo not drawn)
active: growth inhibition [1] 100% | inhibition [2] 73% | growth inhibition [4] 101%
inactive: inhibition [3] -2% | outcome [5] | outcome [6] | outcome [7] | outcome [8]

COc1cc2nc(SCCCC#N)n(C3CCCCCC3)c(=N)c2cc1OC
active: growth inhibition [4] 89%
inactive: growth inhibition [1] 9% | inhibition [2] 0% | inhibition [3] 0% | outcome [5] | outcome [6] | outcome [7] | outcome [8]

CC(C)Oc1cc(-c2ccc(S(C)(=O)=O)cc2)nc(N(Cc2cccc(F)c2F)Cc2cccc(F)c2F)n1
active: growth inhibition [1] 99% | growth inhibition [4] 101%
inactive: inhibition [2] 10% | inhibition [3] 4% | outcome [5] | outcome [6] | outcome [7] | outcome [8]

Cc1ccccc1C1CCN(C2CCC(NC(=O)/C=C/c3ccc(C(F)(F)F)cc3)CC2)CC1 (stereo not drawn)
inactive: growth inhibition [1] 19% | inhibition [3] -3% | outcome [5] | outcome [6] | outcome [7] | outcome [8]
active: inhibition [2] 64% | growth inhibition [4] 95%

Cc1ccc(NC(=O)Nc2ccc(S(=O)(=O)c3ccc(NC(=O)Nc4ccc(C)c(Cl)c4)cc3)cc2)cc1Cl
active: growth inhibition [4] 99%
inactive: growth inhibition [1] 42% | inhibition [2] 49% | inhibition [3] 4% | outcome [5] | outcome [6] | outcome [7] | outcome [8]

N#CN1CC[C@H](CS(=O)(=O)c2cccc(Br)c2)C1
active: growth inhibition [1] 74% | growth inhibition [4] 88%
inactive: inhibition [2] 8% | inhibition [3] -2% | outcome [5] | outcome [6] | outcome [7] | outcome [8]

O=C(/C=C/c1ccc(C(F)(F)F)cc1)NCCCCCN1CCCN(C(=O)Nc2ccc(Cl)cc2)CC1
inactive: growth inhibition [1] -1% | inhibition [2] 28% | inhibition [3] -1% | outcome [5] | outcome [6] | outcome [7] | outcome [8]
active: growth inhibition [4] 99%

CC(Sc1nc2sccc2c(=O)n1C)C(=O)Nc1ccc2c(c1)OCO2 (stereo not drawn)
active: growth inhibition [1] 100% | growth inhibition [4] 100%
inactive: inhibition [2] 5% | inhibition [3] 4% | outcome [5] | outcome [6] | outcome [7] | outcome [8]

COc1ccc(-n2ccnc2SCC(=O)Nc2cccc(C(F)(F)F)c2)c(OC)c1
active: growth inhibition [1] 88% | growth inhibition [4] 98%
inactive: inhibition [2] -10% | inhibition [3] 3% | outcome [5] | outcome [6] | outcome [7] | outcome [8]

Cc1[nH]nc2cc(F)c(-c3cc(OC[C@@H](N)Cc4ccccc4)cnc3-c3ccoc3)cc12
active: growth inhibition [4] 95%
inactive: growth inhibition [1] 15% | inhibition [2] 22% | inhibition [3] 6% | outcome [5] | outcome [6] | outcome [7] | outcome [8]
